Measurements reported in PubChem BioAssay (Tox21).
Results filed as inconclusive are left out. Where a call stands in place of a potency, no number is given. Activity calls are given as the source filed them. Calls come from the whole dose curve; as a rule, active = well fitted cell-killing curve with a large enough effect in the repeat runs; inconclusive = weak or mixed curves, or effect the other way; inactive = flat fitted curve, though single readings scatter.
Potency is the fitted concentration of half-maximal effect.

Assay: cAMP Responsive Elements (CRE) small molecule antagonists, cell-based qHTS assay: qHTS cell viability counter screen (AID 2060913); note: nearly all actives have a fitted effect of over 40% in size
Details: CRE-bla HEK293T viability, CellTiter-Glo luminescence, 5 h; series mostly up to 92.4 µM
In short: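 Steps: cells plated and held 18 hrs at 37 C/5% CO2; compounds and NKH477 (0.25 uM final) added; 3 hrs incubation; reporter substrate read; CellTiter-Glo added to measure cytotoxicity by luminescence.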
With O=NN1CCCCC1 the Potency was “inactive”.
With CCCCCCCCCCCCCCC(Br)C(=O)O (stereo not given) the Potency was “inactive”.
With O=[N+]([O-])c1cc([N+](=O)[O-])c2ccccc2c1 the Potency was “inactive”.
In the case of CCN(C(C)=O)c1cccc(-c2ccnc3c(C#N)cnn23)c1, the Potency is reported as “inactive”.
For [Hg+2].[I-].[I-], the Potency was 54.5 µM (active).
In the case of CCC1CCC(=O)O1 (stereo not given), the Potency is reported as “inactive”.
In the case of COc1cc(CC#N)cc(OC)c1OC, the Potency is reported as “inactive”.
In the case of O=c1c2ccccc2c(=O)c2c1cc(Cl)c1[nH]c3c([nH]c12)c(Cl)cc1c(=O)c2ccccc2c(=O)c13, the Potency is reported as “inactive”.
In the case of NCCc1ccc(O)cc1, the Potency is reported as “inactive”.
In the case of S=C(SSC(=S)N1CCCCC1)N1CCCCC1, the Potency is reported as “inactive”.
In the case of CC(C)(C)C(=O)C(Oc1ccc(Cl)cc1)n1cncn1 (stereo not given), the Potency is reported as “inactive”.
In the case of O=[Se]=O, the Potency is reported as 30.4 µM (active).
In the case of O=C(O)c1ccccc1C(=O)Nc1cccc2ccccc12, the Potency is reported as “inactive”.
With CC(=O)C1CCOC1=O (stereo not given) the Potency was “inactive”.
With ClC1=C(Cl)[C@]2(Cl)[C@H]3[C@H]([C@@H]4C=C[C@H]3C4)[C@@]1(Cl)C2(Cl)Cl the Potency was “inactive”.
In the case of CC(Oc1cc(Cl)c(Cl)cc1Cl)C(=O)O (stereo not given), the Potency is reported as “inactive”.
In the case of O=C1c2ccccc2C(=O)C1C(=O)C(c1ccccc1)c1ccccc1, the Potency is reported as “inactive”.
With CCSC(C)CC1CC(=O)C(/C(CC)=N/OC/C=C/Cl)=C(O)C1 (stereo not given) the Potency was “inactive”.
With O=C(Cl)OCc1ccccc1 the Potency was “inactive”.
With Nc1ccc(-c2ccc(N)c(N)c2)cc1N the Potency was “inactive”.
With CN(C)CCN(C)C the Potency was “inactive”.
In the case of O=CCCl, the Potency is reported as “inactive”.
In the case of N#CCNCC#N, the Potency is reported as “inactive”.
With CC1(C)C(C(=O)OC(C#N)c2cccc(Oc3ccccc3)c2)C1(C)C (stereo not given) the Potency was “inactive”.
In the case of COc1nn(CSP(=S)(OC)OC)c(=O)s1, the Potency is reported as “inactive”.
For CCCSC(=O)N(CCC)CCC, the Potency was “inactive”.
With CCOP(=S)(Oc1cnc(C(C)(C)C)nc1)OC(C)C (stereo not given) the Potency was “inactive”.
For CCCBr, the Potency was “inactive”.
With CC(=O)Nc1ccc2c(c1)Cc1ccccc1-2 the Potency was “inactive”.
In the case of ClCCN1CCOCC1, the Potency is reported as “inactive”.
With C=CCN1CC[C@]23c4c5ccc(O)c4O[C@H]2C(=O)CC[C@@]3(O)[C@H]1C5 the Potency was “inactive”.
With COP(=S)(OC)Oc1ccc([N+](=O)[O-])cc1Cl the Potency was “inactive”.
For O=[N+]([O-])c1ccc([As](=O)(O)O)cc1, the Potency was “inactive”.
With C[C@@H]1O[C@@H](O[C@H]2C[C@@H](O)[C@]3(CO)[C@H]4[C@H](O)C[C@]5(C)[C@@H](C6=CC(=O)OC6)CC[C@]5(O)[C@@H]4CC[C@]3(O)C2)[C@H](O)[C@H](O)[C@H]1O the Potency was 0.073 µM (active).
With CCCN(CCC)c1c([N+](=O)[O-])cc(S(N)(=O)=O)cc1[N+](=O)[O-] the Potency was 43 µM (active).
With CC(C(O)c1ccccc1)N(C)C/C=C/c1ccccc1 (stereo not given) the Potency was “inactive”.
For COc1cc(C[C@@H](C)N)c(OC)cc1C, the Potency was “inactive”.
With O=C(N[C@@H]1N=C(c2ccccc2F)c2cccc3c2N(CC3)C1=O)c1cc2ccccc2[nH]1 the Potency was “inactive”.
In the case of CC(=O)OCC1=C(C(=O)O)N2C(=O)[C@@H](N)[C@H]2SC1, the viability change, negative = cytotoxic is reported as -1.82% [at 18.9 µM] (inactive).
For CC(C)[C@@H](Nc1ccc(C(F)(F)F)cc1Cl)C(=O)OC(C#N)c1cccc(Oc2ccccc2)c1 (stereo not given in full), the Potency was “inactive”.
